Bioassay records (PubChem BioAssay)
Gli-Sufu block: Gli-Sufu pathway antagonists, primary screen, luciferase luminescence, Sufu-KO-LIGHT cells, uHTS | Sufu-KO-LIGHT fibroblasts, Gli luciferase reporter luminescence | inhibition, % at 5 µM | 340,000 tested, 0.74% active | AID 588413, 2011;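 active = inhibition above about 55%, limit read from the data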;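 also: 0% = DMSO-treated cells and 100% = wells with medium but no cells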
Beta cell apopt: inhibitors of cytokine-induced beta cell apoptosis, primary screen, luminescence; protection from apoptosis, % (concentration not given with the values); AID 435005, 2010; 300,000 tested, 0.8% active; INS-1E cytokine-induced death, ATP luminescence, 48 h; percent of positive-control rescue, neutral wells zero;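 active = Every replicate reaches about 75%, or at least half do and their mean reaches it too, limit read from the data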;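 also: 0% = cytokine-treated negative control wells and 100% = positive control rescue; higher means more ATP so stronger rescue from cytokine killing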
GRIN3A LBD mod: binders of NR3A ligand-binding domain, primary screen, biophysical, differential scanning fluorimetry, uHTS. Tm shift relative to glycine control, % at 25 µM. 340,000 tested, 2.5% active. AID 1259313, 2017. NR3A LBD differential scanning fluorimetry, Tm shift; 0% = protein alone, 100% = glycine-bound protein;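 active = melting temperature shift of at least 10% of the positive control shift, at one fixed dose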
MPTP inh: mitochondrial permeability transition pore inhibitors, primary screen, biochemical, isolated mouse mitochondria, absorbance; AID 602449, 2012; 360,000 tested, 1.4% active; Ca2+ swelling absorbance, 30 min; inhibition, % at 10 µM;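 active = inhibition of 50% or more, scaled per plate between neutral and stimulator controls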;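 also: 0% = DMSO wells given calcium and 100% = 1 mM EGTA wells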
Mdm2 MdmX PPI: inhibitors of human Mdm2-MdmX association, primary screen, cell-based, luminescence, split luciferase, SaOS-2, uHTS | SaOS-2 split-luciferase Mdm2/MdmX complementation | inhibition, % at 8 µM | 330,000 tested, 3% active | AID 485346, 2010;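 active = inhibition of at least 50% at 8 µM in the primary screen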
CSC inhib: cancer stem cell viability inhibitors, primary screen, luminescence; AID 2717, 2010; 300,000 tested, 1.1% active; inhibition, % at 7.5 µM; cancer stem cell-like cells viability; in the data active = inhibition above about 75%; tested in HMLE shEcad cells
Rh123 counter: fluorescence retest of MPTP screen hits in isolated mitochondria, single concentration; shares compounds with MPTP inh; membrane potential, Rhodamine 123 fluorescence; inhibition, % at 10 µM; 5,000 tested, 78% active; AID 624504, 2012; in the data active = inhibition above about 22%;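 also: 0% = DMSO vehicle and 100% = positive control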
MPTP abs DR: mitochondrial permeability transition pore inhibitors, dose response, biochemical, absorbance, uHTS hits; shares compounds with MPTP inh; isolated mitochondria swelling; IC50, µM; 780 tested, 58% active; AID 651561, 2012; in the data active = IC50 below about 20 µM
MPTP counter DR: fluorescent counter-screen in isolated mitochondria, dose response, counter-screen for MPTP inhibitor project, biochemical, fluorescence, uHTS hits; isolated mitochondria counterscreen, fluorescence read-out; shares compounds with MPTP inh; AID 651564, 2012; 780 tested, 49% active; IC50, µM; in the data active = IC50 below about 80 µM
* marks the source's active call; other numbers are inactive results; i = inactive; · = no result shown. Compounds with a hit are over-represented: about 6.6% of the library has one in this group of screens.

SMILES	Gli-Sufu block	Beta cell apopt	GRIN3A LBD mod	MPTP inh	Mdm2 MdmX PPI	CSC inhib	Rh123 counter	others
Fc1ccc(NC(=S)NCc2ccc3c(c2)OCO3)cc1	-7	-7	-8	11	-3	-15	·
O=C(Nc1cccc([N+](=O)[O-])c1)NC1CCCCCCC1	-57	8	-2	80*	-43	24	95*
FC(F)(F)c1cccc(-c2nc(-c3ccncc3)no2)c1	-23	0	-2	0	·	-9	·
Cc1csc2ncnc(N3CCN(C(=O)Nc4ccc(OC(F)(F)F)cc4)CC3)c12	16	-7	4	90*	32	44	89*
COc1ccc(NC(=O)Cc2ccc(C)c(C)c2)cc1Cl	-6	-11	-2	0	17	·	·
CCN(CC)c1ccc(C(=C2C=CC(=[N+](CC)CC)C=C2)c2ccc(N(CC)CC)cc2)cc1	87*	·	351*	137*	·	·	74*
Cc1cc(Cl)c(S(=O)(=O)N2CCN(c3ccc(F)cc3)CC2)cc1OCC(=O)NC1CCCCC1	58*	103*	1	80*	18	3	70*
O=C(CCS(=O)(=O)c1cc(Br)cc2c1N(C(=O)C1CC1)CC2)N1CCN(c2ccccn2)CC1	5	-2	-3	0	-9	-15	·
O=C(O)[C@H](Cc1ccccc1)N1C(=O)c2c(Cl)c(Cl)c(Cl)c(Cl)c2C1=O	-2	-1	0	0	11	-11	·
CC1CCCN(C(=S)SCC(=O)c2cc(Br)cc(Br)c2O)C1 (stereo not drawn)	12	-2	-4	59*	-13	28	32*
Cc1cccc(NC(=O)CNC(=O)CSc2ncccn2)c1C	-1	3	0	0	4	2	·
Cc1ccc(NC(=O)CSC(N)=O)cc1Cl	-5	-17	-4	-2	3	37	·
Cc1cc(F)ccc1NCc1ccccc1[N+](=O)[O-]	-4	-5	0	-1	24	2	·
O=C1C=C(c2cccc(Cl)c2O)C[C@@H](c2ccc(Cl)cc2)C1	0	-1	0	20	1	33	·
CCOc1c(CNc2nnnn2C)cccc1OC	-4	-2	0	-1	14	4	·
Cc1ccc(C)c2c1[nH]c1ccc([N+](=O)[O-])cc12	0	26	35*	81*	26	-4	82*
Cc1cccc(OCC(=O)N2CCc3ccccc3C2)c1	13	-9	0	-1	-3	-4	·
COC(=O)c1cc(=O)nc(NN=C2c3ccccc3-c3ccccc32)s1	·	·	·	58*	·	·	51*
Cc1ccc(SCC(=O)Nc2cc([N+](=O)[O-])ccc2O)cc1	3	4	1	102*	2	-9	99*
CN(C)Cc1ccccc1Sc1cccc2ccccc12	6	6	-8	66*	·	3	6	MPTP abs DR=11*;MPTP counter DR=61*
CCN1/C(=C/C(C)=O)Sc2ccc(OC)cc21	-3	-1	1	0	24	-4	·
Cc1cn([C@H]2C[C@H](O)[C@@H](CNCc3cccn3-c3nccs3)O2)c(=O)[nH]c1=O	·	·	·	-1	·	·	·
O=C(Nc1ccc(Br)cc1)NC1CCCCCCC1	-105	14	11*	88*	24	-5	96*
COC(=O)/C(=C\Nc1ccc(OC)cc1)NC(=O)c1ccc(Cl)cc1Cl	-27	-1	0	0	16	2	·
S=C(Nc1ccccc1)Nc1ccc(Cl)cc1Cl	-73	-6	3	61*	-40	-11	79*
SMILES	Gli-Sufu block	Beta cell apopt	GRIN3A LBD mod	MPTP inh	Mdm2 MdmX PPI	CSC inhib	Rh123 counter	others
Cc1ccc(NC(=O)Nc2ccc(F)cc2)cc1Cl	11	30	28*	95*	-24	1	90*
CC1=CC2=NC(=O)/C(=C/c3cccs3)C(=N)N2O1	-1	-2	-1	1	25	-7	·
CCC(C)c1ccc(C(C)NC(=S)NCc2ccc(F)cc2)cc1 (stereo not drawn)	-19	9	13*	60*	3	36	94*
CO[C@@H]1CN(C)C(=O)c2ccc(NC(=O)C3CCCC3)cc2OC[C@@H](C)N(Cc2ccc(F)cc2)C[C@H]1C	·	·	·	1	·	·	·
CC(C)c1ccc(CNc2ccc3c(c2)ncn3C)cc1	-47	-11	1	56*	-27	0	58*
CCC1(C)Cc2c(sc(NC(=S)NC(=O)c3ccccc3)c2C#N)CO1 (stereo not drawn)	-11	11	22*	83*	-1	44	5	MPTP abs DR=i;MPTP counter DR=4.5*
COc1cccc(/C=N/NC(=O)c2cccc([N+](=O)[O-])c2)c1OS(=O)(=O)c1ccccc1	1	2	-6	1	6	-17	·
O=C(Nc1ccccc1)Nc1ccc2nnsc2c1	-30	12	42*	83*	-7	26	72*
Cc1cc([N+](=O)[O-])ccc1NC(=S)NC1CCCC1	-3	7	2	67*	9	-6	97*
O=C(CC1SC(=Nc2ccc(OC(F)F)cc2)N(CCC2=CCCCC2)C1=O)Nc1ccccc1F (stereo not drawn)	20	·	2	96*	24	·	72*
O=C(Nc1ccc(C(F)(F)F)cc1)C1(c2ccccc2)CC1	·	-4	-2	7	8	9	·
C/C(=N\NC(=O)c1nonc1N)c1cccs1	-5	-2	0	0	25	3	·
c1coc(CNc2nc3nonc3nc2NCc2ccco2)c1	10	-9	-3	96*	5	·	95*
